# From PubChem BioAssay (NCI)
# Compounds without any hit were thinned out: in the full panel of roughly 79,000, 15% have a hit. A number with no mark means an inactive call. Activity calls are given as the source filed them. Rule as the data show it: active = growth inhibition above about 70%; inactive = the rest.
# Legend:
# [1] = NCI Yeast Anticancer Drug Screen. Data for the mlh1 strain (AID 171);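 also: 0% = growth of vehicle-treated control cultures of the same strain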; details: S. cerevisiae mlh1 strain growth inhibition, stronger effect = higher value
# How it was run: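 Yeast carrying a defined genetic alteration in DNA damage repair or cell cycle control were exposed to test compounds. Growth inhibition was measured relative to vehicle-treated controls.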
# [2] = NCI Yeast Anticancer Drug Screen. Data for the sgs1 strain (AID 173);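 also: 0% = growth of vehicle-only control cultures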; details: S. cerevisiae sgs1 mutant, stronger effect = higher value
# How it was run: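 Yeast mutant strains carrying defined defects in DNA damage repair or cell cycle control were exposed to test compounds. Growth inhibition was scored against vehicle-treated controls.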
# [3] = NCI Yeast Anticancer Drug Screen. Data for the mlh1 rad18 strain (AID 175); details: S. cerevisiae mlh1 rad18 strain growth inhibition, stronger effect = higher value
# How it was run: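 Growth inhibition of the yeast strain was measured after compound exposure and expressed relative to vehicle-treated controls. The strain carries defined defects in DNA damage repair.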
# [4] = NCI Yeast Anticancer Drug Screen. Data for the rad18 strain (AID 177); details: S. cerevisiae rad18 mutant growth inhibition, stronger effect = higher value
# How it was run: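 Yeast carrying a defined DNA damage repair alteration were exposed to compounds. Growth inhibition was expressed relative to vehicle-treated controls.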
# [5] = NCI Yeast Anticancer Drug Screen. Data for the rad52 strain (AID 147);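 also: 0% = growth of vehicle-treated control cultures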; details: S. cerevisiae rad52 mutant growth inhibition, stronger effect = higher value
# How it was run: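 Yeast strain carrying a DNA damage repair alteration was exposed to test compounds. Growth inhibition was measured relative to vehicle-treated controls.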
# [6] = NCI Yeast Anticancer Drug Screen. Data for the wt1 strain (AID 149);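 also: 0% = growth of vehicle-treated wt1 cultures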; details: S. cerevisiae wt1 strain (SPY 50644) growth inhibition, stronger effect = higher value
# How it was run: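 wt1 strain grown with compound or vehicle; inhibition taken from the growth difference.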
# [7] = NCI Yeast Anticancer Drug Screen. Data for the mgt1 strain (AID 153); details: S. cerevisiae mgt1 mutant growth inhibition, stronger effect = higher value
# How it was run: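 Yeast mgt1 strain (DNA repair/cell-cycle alteration panel) exposed to compounds; growth inhibition measured relative to vehicle-treated controls.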
# [8] = NCI Yeast Anticancer Drug Screen. Data for the rad50 strain (AID 155);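 also: 0% = growth of vehicle-only cultures of the same strain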; details: S. cerevisiae rad50 strain growth inhibition, stronger effect = higher value
# How it was run: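 DNA repair mutant yeast, compound exposure, growth read-out; inhibition is taken relative to vehicle.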
# [9] = NCI Yeast Anticancer Drug Screen. Data for the mec2-1 strain (AID 157); details: S. cerevisiae mec2-1 strain, stronger effect = higher value
# How it was run: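 mec2-1 yeast strain, carrying an alteration in DNA damage repair or cell cycle control, was exposed to compounds; growth inhibition was measured relative to vehicle-treated controls.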
# [10] = NCI Yeast Anticancer Drug Screen. Data for the rad14 strain (AID 159);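 also: 0% = growth of vehicle-treated control cultures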; details: S. cerevisiae rad14 strain growth inhibition, stronger effect = higher value
# How it was run: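 DNA repair-defective yeast, compound-exposed; % growth inhibition derived by comparison with vehicle-treated controls.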
# [11] = NCI Yeast Anticancer Drug Screen. Data for the sgs1 mgt1 strain (AID 161);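 also: 0% = growth of cultures given vehicle only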; details: S. cerevisiae sgs1 mgt1 strain, stronger effect = higher value
# How it was run: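 This yeast growth screen uses a strain with defined DNA-repair lesions; compound-treated growth is compared with vehicle-treated growth.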
# [12] = NCI Yeast Anticancer Drug Screen. Data for the CLN2oe strain (AID 163);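 also: 0% = growth of vehicle-only control cultures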; details: S. cerevisiae CLN2oe strain, stronger effect = higher value
# How it was run: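 Yeast cells carrying a defined cell-cycle control alteration were exposed to test compounds. Growth inhibition was scored against vehicle-treated control cultures.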
# [13] = NCI Yeast Anticancer Drug Screen. Data for the cln2 rad14 strain (AID 165);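 also: 0% = growth equal to vehicle treated cultures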; details: S. cerevisiae cln2 rad14 strain, stronger effect = higher value
# How it was run: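 Yeast carrying cln2 and rad14 alterations (cell cycle control and DNA damage repair) were exposed to compounds. Growth inhibition was measured against vehicle-treated controls.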
# [14] = NCI Yeast Anticancer Drug Screen. Data for the bub3 strain (AID 167); details: S. cerevisiae bub3 mutant strain, stronger effect = higher value
# How it was run: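 In this screen, a yeast mutant lacking normal mitotic checkpoint function is challenged with compound. Relative growth versus vehicle gives the inhibition value.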
# [15] = NCI Yeast Anticancer Drug Screen. Data for the wt2 strain (AID 169);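 also: 0% = growth of vehicle-treated yeast cultures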; details: S. cerevisiae wt2 strain growth inhibition, stronger effect = higher value
# How it was run: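 Yeast cells were exposed to test compounds, and growth inhibition was measured relative to vehicle-treated controls.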
# [16] = NCI Yeast Anticancer Drug Screen. Data for the rad50EPP+ strain (AID 151);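 also: 0% = growth of vehicle-treated control cultures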; details: S. cerevisiae rad50 mutant strain, stronger effect = higher value
# How it was run: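 Yeast strain carrying rad50 alteration (rad50EPP+) exposed to compounds; growth inhibition measured relative to vehicle-treated controls.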
# [17] = at 5.0 µM (retest, dose inferred, filed as 0.5)
# [18] = at 50.0 µM (retest, dose inferred, filed as 5.0)
structure (smiles),measurement,setting,value
O=C(Cc1ccccc1)NNc1nc(NNC(=O)c2ccncc2)nc(Nc2ccc(Cl)cc2)n1,growth inhibition,[1]; at 1.2 µM,-2%
same,growth inhibition,[1]; at 3.7 µM,-1%
same,growth inhibition,[1]; at 11.0 µM,0%
same,growth inhibition,[1]; at 33.0 µM,-2%
same,growth inhibition,[1]; at 100.0 µM,-3%
same,growth inhibition,[2]; at 1.2 µM,3%
same,growth inhibition,[2]; at 3.7 µM,7%
same,growth inhibition,[2]; at 11.0 µM,7%
same,growth inhibition,[2]; at 33.0 µM,6%
same,growth inhibition,[2]; at 100.0 µM,4%
same,growth inhibition,[3]; [17],13%
same,growth inhibition,[3]; [18],14%
same,growth inhibition,[3]; at 50.0 µM,59.9%
same,growth inhibition,[4]; at 1.2 µM,9%
same,growth inhibition,[4]; at 3.7 µM,10%
same,growth inhibition,[4]; at 11.0 µM,19%
same,growth inhibition,[4]; at 33.0 µM,19%
same,growth inhibition,[4]; at 100.0 µM,15%
CCN(CC)C(=S)SC(=S)N(CC)CC,growth inhibition,[5]; at 1.2 µM,-33%
same,growth inhibition,[5]; at 3.7 µM,-17%
same,growth inhibition,[5]; at 11.0 µM,27%
same,growth inhibition,[5]; at 33.0 µM,96% (active)
same,growth inhibition,[5]; at 100.0 µM,98% (active)
same,growth inhibition,[6]; at 1.2 µM,-25%
same,growth inhibition,[6]; at 3.7 µM,-16%
same,growth inhibition,[6]; at 11.0 µM,28%
same,growth inhibition,[6]; at 33.0 µM,92% (active)
same,growth inhibition,[6]; at 100.0 µM,99% (active)
same,growth inhibition,[7]; at 1.2 µM,-42%
same,growth inhibition,[7]; at 3.7 µM,-43%
same,growth inhibition,[7]; at 11.0 µM,16%
same,growth inhibition,[7]; at 33.0 µM,95% (active)
same,growth inhibition,[7]; at 100.0 µM,98% (active)
same,growth inhibition,[8]; at 1.2 µM,-15%
same,growth inhibition,[8]; at 3.7 µM,15%
same,growth inhibition,[8]; [17],10%
same,growth inhibition,[8]; at 11.0 µM,29%
same,growth inhibition,[8]; at 33.0 µM,79% (active)
same,growth inhibition,[8]; [18],46%
same,growth inhibition,[8]; at 50.0 µM,90% (active)
same,growth inhibition,[8]; at 100.0 µM,97% (active)
same,growth inhibition,[9]; at 1.2 µM,-34%
same,growth inhibition,[9]; at 3.7 µM,-10%
same,growth inhibition,[9]; [17],6%
same,growth inhibition,[9]; at 11.0 µM,32%
same,growth inhibition,[9]; at 33.0 µM,97% (active)
same,growth inhibition,[9]; [18],48%
same,growth inhibition,[9]; at 50.0 µM,93.7% (active)
same,growth inhibition,[9]; at 100.0 µM,97% (active)
same,growth inhibition,[10]; at 1.2 µM,-31%
same,growth inhibition,[10]; at 3.7 µM,-4%
same,growth inhibition,[10]; at 11.0 µM,34%
same,growth inhibition,[10]; at 33.0 µM,99% (active)
same,growth inhibition,[10]; at 100.0 µM,98% (active)
same,growth inhibition,[11]; [17],-9%
same,growth inhibition,[11]; [18],87% (active)
same,growth inhibition,[11]; at 50.0 µM,92.8% (active)
same,growth inhibition,[12]; at 1.2 µM,0%
same,growth inhibition,[12]; at 3.7 µM,-8%
same,growth inhibition,[12]; at 11.0 µM,18%
same,growth inhibition,[12]; at 33.0 µM,63%
same,growth inhibition,[12]; at 100.0 µM,98% (active)
same,growth inhibition,[13]; [17],-15%
same,growth inhibition,[13]; [18],18%
same,growth inhibition,[13]; at 50.0 µM,40.2%
same,growth inhibition,[14]; at 1.2 µM,-25%
same,growth inhibition,[14]; at 3.7 µM,-21%
same,growth inhibition,[14]; [17],0%
same,growth inhibition,[14]; at 11.0 µM,-22%
same,growth inhibition,[14]; at 33.0 µM,27%
same,growth inhibition,[14]; [18],58%
same,growth inhibition,[14]; at 50.0 µM,91.4% (active)
same,growth inhibition,[14]; at 100.0 µM,97% (active)
same,growth inhibition,[15]; at 1.2 µM,-21%
same,growth inhibition,[15]; at 3.7 µM,32%
same,growth inhibition,[15]; at 11.0 µM,60%
same,growth inhibition,[15]; at 33.0 µM,98% (active)
same,growth inhibition,[15]; at 100.0 µM,99% (active)
same,growth inhibition,[1]; at 1.2 µM,-38%
same,growth inhibition,[1]; at 3.7 µM,-48%
same,growth inhibition,[1]; at 11.0 µM,-6%
same,growth inhibition,[1]; at 33.0 µM,88% (active)
same,growth inhibition,[1]; at 100.0 µM,98% (active)
same,growth inhibition,[2]; at 1.2 µM,-43%
same,growth inhibition,[2]; at 3.7 µM,-18%
same,growth inhibition,[2]; at 11.0 µM,44%
same,growth inhibition,[2]; at 33.0 µM,90% (active)
same,growth inhibition,[2]; at 100.0 µM,98% (active)
same,growth inhibition,[3]; [17],14%
same,growth inhibition,[3]; [18],73% (active)
same,growth inhibition,[3]; at 50.0 µM,92% (active)
same,growth inhibition,[4]; at 1.2 µM,-26%
same,growth inhibition,[4]; at 3.7 µM,6%
same,growth inhibition,[4]; at 11.0 µM,53%
same,growth inhibition,[4]; at 33.0 µM,95% (active)
same,growth inhibition,[4]; at 100.0 µM,98% (active)
CCCNC(=O)OCc1c(COC(=O)NCCC)c(-c2ccc(Cl)c(Cl)c2)n2c1CCC2,growth inhibition,[5]; at 1.2 µM,-3%
same,growth inhibition,[5]; at 3.7 µM,-7%
same,growth inhibition,[5]; at 11.0 µM,-5%
same,growth inhibition,[5]; at 33.0 µM,29%
same,growth inhibition,[5]; at 100.0 µM,58%
same,growth inhibition,[6]; at 1.2 µM,-25%
same,growth inhibition,[6]; at 3.7 µM,-38%
same,growth inhibition,[6]; at 11.0 µM,-35%
same,growth inhibition,[6]; at 33.0 µM,-34%
same,growth inhibition,[6]; at 100.0 µM,4%
same,growth inhibition,[16]; at 1.2 µM,-4%
same,growth inhibition,[16]; at 3.7 µM,0%
same,growth inhibition,[16]; at 11.0 µM,-6%
same,growth inhibition,[16]; at 33.0 µM,8%
same,growth inhibition,[16]; at 100.0 µM,5%
same,growth inhibition,[9]; at 1.2 µM,-47%
same,growth inhibition,[9]; at 3.7 µM,-40%
same,growth inhibition,[9]; [17],11%
same,growth inhibition,[9]; at 11.0 µM,-31%
same,growth inhibition,[9]; at 33.0 µM,-12%
same,growth inhibition,[9]; [18],25%
same,growth inhibition,[9]; at 50.0 µM,41.1%
same,growth inhibition,[9]; at 100.0 µM,28%
same,growth inhibition,[10]; at 1.2 µM,-28%
same,growth inhibition,[10]; at 3.7 µM,-3%
same,growth inhibition,[10]; at 11.0 µM,0%
same,growth inhibition,[10]; at 33.0 µM,54%
same,growth inhibition,[10]; at 100.0 µM,73% (active)
same,growth inhibition,[11]; [17],30%
same,growth inhibition,[11]; [18],67%
same,growth inhibition,[11]; at 50.0 µM,50.7%
same,growth inhibition,[13]; [17],20%
same,growth inhibition,[13]; [18],73% (active)
same,growth inhibition,[13]; at 50.0 µM,22.8%
same,growth inhibition,[14]; at 1.2 µM,-53%
same,growth inhibition,[14]; at 3.7 µM,-47%
same,growth inhibition,[14]; [17],60%
same,growth inhibition,[14]; at 11.0 µM,-24%
same,growth inhibition,[14]; at 33.0 µM,6%
same,growth inhibition,[14]; [18],90% (active)
same,growth inhibition,[14]; at 50.0 µM,46.2%
same,growth inhibition,[14]; at 100.0 µM,48%
same,growth inhibition,[15]; at 1.2 µM,-36%
same,growth inhibition,[15]; at 3.7 µM,-16%
same,growth inhibition,[15]; at 11.0 µM,-27%
same,growth inhibition,[15]; at 33.0 µM,-21%
same,growth inhibition,[15]; at 100.0 µM,44%
same,growth inhibition,[1]; at 1.2 µM,-9%
same,growth inhibition,[1]; at 3.7 µM,-9%
same,growth inhibition,[1]; at 11.0 µM,-19%
same,growth inhibition,[1]; at 33.0 µM,26%
same,growth inhibition,[1]; at 100.0 µM,57%
same,growth inhibition,[2]; at 1.2 µM,0%
same,growth inhibition,[2]; at 3.7 µM,4%
same,growth inhibition,[2]; at 11.0 µM,11%
same,growth inhibition,[2]; at 33.0 µM,40%
same,growth inhibition,[2]; at 100.0 µM,62%
same,growth inhibition,[3]; [17],22%
same,growth inhibition,[3]; [18],62%
same,growth inhibition,[3]; at 50.0 µM,56.4%
same,growth inhibition,[4]; at 1.2 µM,-35%
same,growth inhibition,[4]; at 3.7 µM,-29%
same,growth inhibition,[4]; at 11.0 µM,2%
same,growth inhibition,[4]; at 33.0 µM,62%
same,growth inhibition,[4]; at 100.0 µM,78% (active)
